Counter-ions that a name gives are not always drawn.

The assay deals with Haemophilus parainfluenzae. In words: growth AUC normalised to DMSO control (fraction of control); higher = less growth inhibition, active = hit call of the paper. Particulars: 20 µM;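 active = AUC significantly below DMSO controls by Student t-fit with adjusted P under 0.01; inactive = not significantly reduced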. The method in brief: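 Hemin and NAD were added to the medium for Haemophilus parainfluenzae. All pathogens, after two anaerobic passages, were inoculated at a starting OD578 of 0.01 into pre-reduced mGAM plates with 20 μM compound and 1% DMSO under breathable seals, and OD578 was read hourly for 24 h in three biological replicates. AUC of each growth curve was obtained with the trapezoidal rule up to the exponential-to-stationary transition and normalised to DMSO controls from the same plate.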
Turning to `Nc1ncnc2c1ncn2C1OC(COP(=O)(O)O)C(O)C1O` (stereo not drawn) [Adenosine 5'-monophosphate monohydrate], the “growth AUC normalised to DMSO control” value was 0.982 (inactive). For `CN[C@@H]1[C@H](O)[C@H](NC)[C@H]2O[C@@]3(O)C(=O)C[C@@H](C)O[C@H]3O[C@@H]2[C@H]1O` [Spectinomycin dihydrochloride] the value was 0.117 (active); for `Clc1ccc(Cn2c(CN3CCCC3)nc3ccccc32)cc1` [Clemizole hydrochloride], 0.982 (inactive).

For `Cc1cccc(N(C)C(=S)Oc2ccc3ccccc3c2)c1` [Tolnaftate], the “growth AUC normalised to DMSO control” value was 1 (inactive).

As for `C[n+]1ccccc1/C=N/O` [Pralidoxime chloride], the “growth AUC normalised to DMSO control” value was 0.915 (inactive). For `CN(C)CCOC(c1ccccc1)c1ccccc1` [Diphenhydramine hydrochloride] the value was 0.992 (inactive); for `OCCOCCN1CCN(C2=Nc3ccccc3Sc3ccccc32)CC1` [Quetiapine hemifumarate], 0.997 (inactive).

Turning to `C[C@]12C=CC(=O)C=C1CC[C@@H]1[C@@H]2C(=O)C[C@@]2(C)[C@H]1CC[C@]2(O)C(=O)CO` [Prednisone], the “growth AUC normalised to DMSO control” value was 1.01 (inactive). For `CCN(CCCCOC(=O)c1ccc(OC)c(OC)c1)C(C)Cc1ccc(OC)cc1` (stereo not drawn) [Mebeverine hydrochloride] the value was 1.03 (inactive). For `Nc1nc(NC2CC2)c2ncn([C@H]3C=C[C@@H](CO)C3)c2n1` [Abacavir sulfate] the value was 0.979 (inactive); for `CC(=O)N(O)CCCCCNC(=O)CCC(=O)N(O)CCCCCNC(=O)CCC(=O)N(O)CCCCCN` [Deferoxamine mesylate], 1.07 (inactive). `N[C@@H](Cc1cc(I)c(Oc2ccc(O)c(I)c2)c(I)c1)C(=O)O` [Liothyronine]: the “growth AUC normalised to DMSO control” value is 0.943 (inactive). Turning to `CC1Cc2ccccc2N1NC(=O)c1ccc(Cl)c(S(N)(=O)=O)c1` (stereo not drawn) [Indapamide], the “growth AUC normalised to DMSO control” value is 1.03 (inactive). In the case of `C#Cc1cccc(Nc2ncnc3cc(OCCOC)c(OCCOC)cc23)c1` [Erlotinib] it was 1.04 (inactive); in that of `CCN[C@H]1C[C@H](C)S(=O)(=O)c2sc(S(N)(=O)=O)cc21` [Dorzolamide hydrochloride], 1.03 (inactive). For `COCCOC(=O)C1=C(C)NC(C)=C(C(=O)OC/C=C/c2ccccc2)C1c1cccc([N+](=O)[O-])c1` (stereo not drawn) [Cilnidipine] the value was 1 (inactive); for `CN(C)CCN(Cc1ccccc1)c1ccccn1` [Tripelennamine hydrochloride], 1.01 (inactive); for `CN1C(C(=O)Nc2ccccn2)=C(O)c2sccc2S1(=O)=O` [Tenoxicam], 0.948 (inactive).

With `Nc1ccc(S(=O)(=O)Nc2nccs2)cc1` [Sulfathiazole], the “growth AUC normalised to DMSO control” value is 1.03 (inactive). For `Cc1cc2c(cc1S(N)(=O)=O)S(=O)(=O)CCC2` [Meticrane] the value was 1.04 (inactive); for `Nc1cc(-c2ccncc2)c[nH]c1=O` [Amrinone], 1.09 (inactive); for `CN(C)/N=N/c1[nH]cnc1C(N)=O` [Dacarbazine], 0.999 (inactive). On to `CCN(CC)Cc1cc(Nc2ccnc3cc(Cl)ccc23)ccc1O` [Amodiaquine dihydrochloride dihydrate], for which the “growth AUC normalised to DMSO control” value was 0.992 (inactive). For `CCN1CCN(C(=O)N[C@@H](C(=O)N[C@@H]2C(=O)N3[C@@H]2SC(C)(C)[C@@H]3C(=O)O)c2ccccc2)C(=O)C1=O` [Piperacillin sodium salt] the value was 0.0495 (active). In the case of `CN(Cc1cnc2nc(N)nc(N)c2n1)c1ccc(C(=O)N[C@@H](CCC(=O)O)C(=O)O)cc1` [Amethopterin] it was 0.0201 (active); in that of `CN(C)CCOc1ccc(/C(=C(/CCCl)c2ccccc2)c2ccccc2)cc1` [Toremifene], 0.997 (inactive). In the case of `O=C1CCC(N2C(=O)c3ccccc3C2=O)C(=O)N1` (stereo not drawn) [Thalidomide] it was 0.97 (inactive). Regarding `Cn1cnc2c1c(=O)[nH]c(=O)n2C` [Theobromine], the “growth AUC normalised to DMSO control” value was 1.06 (inactive).

As for `CC(=O)Nc1ccc(O)cc1` [Acetaminophen], the “growth AUC normalised to DMSO control” value is 0.952 (inactive). With `CO[C@H]1C[C@H](O[C@H]2[C@H](C)[C@@H](O[C@@H]3O[C@H](C)C[C@H](N(C)C)[C@H]3OC(C)=O)[C@@H](C)C[C@@]3(CO3)C(=O)[C@H](C)[C@@H](OC(C)=O)[C@@H](C)[C@@H](C)OC(=O)[C@@H]2C)O[C@@H](C)[C@@H]1OC(C)=O` [Troleandomycin], the “growth AUC normalised to DMSO control” value was 0.921 (inactive).

Turning to `COc1ccccc1N1CCN(CCCNc2cc(=O)n(C)c(=O)n2C)CC1` [Urapidil hydrochloride], the “growth AUC normalised to DMSO control” value was 0.979 (inactive). For `CC(=O)N(CC(C)C(=O)O)c1c(I)cc(I)c(N)c1I` (stereo not drawn) [Iocetamic acid] the value was 0.965 (inactive). In the case of `N/C(=N\C(=O)c1nc(Cl)c(N)nc1N)NCc1ccccc1` [Benzamil hydrochloride] it was 0.991 (inactive); in that of `CC(=O)CCCCn1c(=O)c2c(ncn2C)n(C)c1=O` [Pentoxifylline], 1.01 (inactive). On to `OCCOCCN1CCN(C(c2ccccc2)c2ccc(Cl)cc2)CC1` (stereo not drawn) [Hydroxyzine dihydrochloride], for which the “growth AUC normalised to DMSO control” value was 0.978 (inactive).

`Cc1c(N(C)C)c(=O)n(-c2ccccc2)n1C` [Amidopyrine]: the “growth AUC normalised to DMSO control” value was 1.01 (inactive). In the case of `NC1CCN(c2c(F)cc3c(=O)c(C(=O)O)cn(C4CC4)c3c2Cl)C1` (stereo not drawn) [Clinafloxacin] it was 0.0486 (active); in that of `CC[N+](C)(CC)CCOC(=O)C1c2ccccc2Oc2ccccc21` [Methantheline bromide], 1.04 (inactive).

These data come from the supplement of paper PMC12350171.
